# ClpP mod – qHTS Assay for Activators of ClpP. purified B. subtilis ClpP, FRET peptide cleavage, 20 min. AID 651965, 2013. Potency, µM (series often up to 57.5 µM), for the others: top-dose activity change, negative = active. 340,000 tested, 1.9% active. ATP-dependent Clp protease proteolytic subunit (Bacillus subtilis (strain 168)), P80244; active means well fitted falling curve with a large enough effect; inconclusive means small, poorly fitted or top-dose-only effect; inactive means no such curve, though single readings can be large or run the other way; further: the source files actives as falling curves though it sought activators and does not explain the sign; nearly all actives have a fitted effect of over 65% in size
# Target sequence (P80244 whole entry, looked up): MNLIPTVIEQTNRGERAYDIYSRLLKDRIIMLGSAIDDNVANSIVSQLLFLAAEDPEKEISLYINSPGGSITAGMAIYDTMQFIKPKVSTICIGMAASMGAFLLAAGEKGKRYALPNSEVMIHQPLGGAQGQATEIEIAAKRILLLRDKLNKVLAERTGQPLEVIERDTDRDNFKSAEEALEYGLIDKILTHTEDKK
#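 Buffer: 100 mM Tris/HCl pH8, 100 mM KCl, 0.05% low protease BSA, 2.5% glycerol, 0.01% Tween-20. ClpP 10 microg/mL final; 20 min RT; delta FRET normalized to ADEP and DMSO controls.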
# DT40 TDP1 CPT – DT40-hTDP1 cell growth loss with CPT; chicken DT40 Tdp1-/-;hTDP1 cells + 20 nM CPT, ATP luminescence, 48 h; Potency, µM (titrated, usually from 46.2 µM), without a hit: top-dose activity change, negative = growth inhibition, actives largely listed as inhibitors; 420,000 tested, 12% active; AID 686979; further: on the % scale 0 is the no-effect control and ±100 the full control effect; nearly all actives have a fitted effect of over 55% in size
#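 Chicken DT40 Tdp1-/- cells stably complemented with human TDP1 were seeded at 400 cells/well in medium containing 20 nM camptothecin, exposed to pin-transferred compounds, and grown at 37 °C for at least 48 hr. Viability was read as ATP luminescence.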
# TDP1 inh – TDP1 (human) enzyme inhibition. Q9NUW8. recombinant TDP1, AlphaScreen DNA substrate cleavage. 350,000 tested, 0.28% active. AID 485290. Potency, µM (series often up to 130 µM), inactives show top-dose activity change, negative = inhibition, hits mostly inhibitors; further: on the % scale 0 is the no-effect control and ±100 the full control effect; nearly all actives have a fitted effect of over 40% in size
#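 Recombinant E. coli-expressed Tdp1 (1 nM) preincubated with compound 15 min at RT, then 5'-biotin/3'-phosphotyrosine-FITC DNA substrate (15 nM) added for 5 min. AlphaScreen beads (10 ug/ml) added, 10 min RT; tyrosine-FITC cleavage read as signal loss.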
# TDP1 cell noCPT – qHTS for Inhibitors of human tyrosyl-DNA phosphodiesterase 1 (TDP1): qHTS in cells in absence of CPT; 420,000 tested, 15% active; DT40 Tdp1-/- hTDP1 cells, no CPT, ATP luminescence, 48 h; AID 686978, 2013; Potency, µM (highest dose often 46.2 µM), without a hit: at the highest dose activity change, negative = growth inhibition, actives largely listed as inhibitors; further: on the % scale 0 is the no-effect control and ±100 the full control effect; nearly all actives have a fitted effect of over 55% in size
#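 Chicken DT40 Tdp1-/- cells stably complemented with human TDP1 were seeded at 400 cells/well with DMSO in place of 20 nM camptothecin. After compound pinning, cells grew at least 48 hr at 37 °C; viability read by CellTiter-Glo luminescence.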
# The depositor's hits bear a star; ? = inconclusive; . = no result shown; [ ] = dose if it differs, or a comment. Hits are enriched below; roughly 17% of the tested compounds scored in any of these assays. Unless noted, the call rests on the fitted dose curve; in most records, active means well fitted curve in the direction sought with a large enough effect; inconclusive means small, poorly fitted or top-dose-only effect, or another doubt; inactive means no such curve, though single readings can be large; an effect the other way counts as inactive or inconclusive. Potency means the concentration at half of the fitted maximal effect.
SMILES,ClpP mod,DT40 TDP1 CPT,TDP1 inh,TDP1 cell noCPT
CCCCn1c(-c2cccc(F)c2)nc2c1c(=O)[nH]c(=O)n2CC(C)C,.,-28%,4%[0.0935 µM],?
CCc1ccc(NC(=O)CN(c2ccccc2)S(=O)(=O)N(C)C)cc1,.,5%,3%,-11%
COc1ccc(N2CCN(C(=O)CSc3nnc(C4CC4)n3C3CC3)CC2)cc1,-2%,-16%,.,-6%
C=CCNC(=O)C1CCN(S(=O)(=O)c2ccc(Br)cc2)CC1,-2%,?,-4%,16µM*
Cc1ccc(OCc2cnc(Cl)s2)c(C)c1,.,-20%,-9%,-8%
COc1cccc(-c2nn(-c3ccccc3)cc2CN(C)C(C)c2ccon2)c1 (stereo unspecified),.,?,-10%,?
CCCc1ccc(NC(=O)C2CCN(c3cnccn3)CC2)cc1,?,16µM*,3%,23µM*
Cc1ccc(Cl)cc1N1CCN(C(=O)CCCn2c(=O)c3cccn3c3cccnc32)CC1,-13%,?,3%,29µM*
O=C1CCCN=C(Nc2ccc(F)c(Cl)c2)S1,.,-4%,6%,-24%
COc1ccc(CN(C)C(=O)Cn2cnc3c(SC)nc(N)nc32)cc1OC,-24%,15µM*,0%,21µM*
CC1=C(C(=O)N2CCOCC2)CC(CC(=O)NCCc2ccccn2)C(=O)N1Cc1ccccc1 (stereo unspecified),-2%,-2%,.,2%
CCOc1ccc(NC(=O)CSc2nnc(-c3ccccc3Cl)n2Cc2ccco2)cc1,18µM*,21µM*,9%,18µM*
COC(=O)C(NC(=O)c1ccccc1)=C(C)C,1%,18µM*,2%,?
CC1CCC(C(C)C)C(OC(=O)CSc2nnc(N)s2)C1 (stereo unspecified),2%,?,2%,-29%
COc1ccccc1C1=NOC(COc2ccc3c(C)cc(=O)oc3c2)C1 (stereo unspecified),.,0.82µM*,1%,0.82µM*
Cc1cc(C(=O)N2CCN(c3cc(Cl)ccc3C)CC2)c2c(C)nn(-c3ccccc3)c2n1,5%,21µM*,-6%,?
Cc1ccc(-c2nnc3c(C(F)(F)F)nc4ccccc4n23)cc1,13µM*,21µM*,6%,21µM*
COc1cc(C(=O)OCC(=O)Nc2ccc(S(=O)(=O)NC3=NCCCCC3)cc2)cc(OC)c1OC,-15%,-29%,1%,?
COc1ccc(Oc2c(Cl)cnn(-c3ccc(F)cc3)c2=O)cc1,0%,?,4%,?
C[N+]1(CC(=O)c2ccccc2)CCc2ccccc2C1 (stereo unspecified),0%,?,.,?
COc1cc(OC)c(NC(=O)CSc2nc3ccncc3[nH]2)cc1Cl,-1%,6.5µM*,?,5.2µM*
COC(=O)c1ccccc1-c1ccc(C(c2c(C)[nH][nH]c2=O)c2c(C)[nH][nH]c2=O)o1,.,?,-3%,21µM*
COc1cccc(-c2ccc3c(N)c(C(=O)Nc4cc(F)ccc4F)sc3n2)c1,2%,?,2%,?
Cc1ccc(/C=N/NC(=O)c2cc(-c3cccnc3)nc3ccccc23)cc1,.,2.1µM*,5%,1.5µM*
CC1CCN(C(=O)COC(=O)c2ccccc2NCCO)CC1,4%,-5%,.,-23%
SMILES,ClpP mod,DT40 TDP1 CPT,TDP1 inh,TDP1 cell noCPT
O=C(C1CCN(S(=O)(=O)c2cccc3nsnc23)CC1)N1CC=C(c2ccccc2)CC1,-4%,18µM*,10%,16µM*
CC(C)Cn1cnc2c(SCc3ccccc3F)nc(N)nc21,0%,?,.,?
COc1ccc(C2=NOC(COc3ccc4c(C)cc(=O)oc4c3)C2)c(OC)c1 (stereo unspecified),-1%,4.1µM*,3%,5.2µM*
CC(C)CN1CCC(=O)N(CCO)CC1,3%,-21%,.,-7%
CCn1c(=S)sc2c(=O)n(CC(=O)Nc3ccccc3)c(C)nc21,0%,?,5%,?
CCCCSC(=S)NC1CCS(=O)(=O)C1 (stereo unspecified),-1%,9.2µM*,6%,12µM*
O=C(N/N=C/c1ccccc1[N+](=O)[O-])c1ccc(COc2ccccc2-c2ccccc2)cc1,?,12µM*,1%,12µM*
CCOc1cccc(C(=O)Nc2ccc3c(c2)OCCO3)c1,-6%,-9%,1%,?
COc1ccc(/C=N/Nc2cc(C)nc(N3CCOCC3)n2)cc1,.,-8%,0%,?
COc1cc(CN2CCc3ccc(NC(=O)CCc4ccccc4OC)cc3C2)ccc1O,0%,?,7%,?
CC[C@H](C)[C@H](N)C(=O)N[C@H](C(=O)N[C@@H](CO)C(=O)N[C@@H](C)C(=O)N[C@H](C(=O)N[C@H](C(=O)NCC(=O)N[C@H](C(=O)N[C@@H](CC(C)C)C(=O)O)[C@@H](C)CC)C(C)C)C(C)C)[C@@H](C)CC,.,.,8%,.
Nc1ncnc2c1ncn2[C@@H]1O[C@H](C(=O)N[C@@H](CO)Cc2ccccc2)[C@@H](O)[C@H]1O,1%,0%,.,-11%
CN(C)c1nc(N)c(C(=O)Nc2cccnc2)nc1Cl,.,.,6%,.
CCOC(=O)c1sc(NC(=O)CN2C(=O)NC3(CC(C)CC(C)(C)C3)C2=O)c(C(=O)OCC)c1C (stereo unspecified),-8%,9.2µM*,-2%,10µM*
COc1ccccc1NC(=O)c1ccccc1NC(=O)c1cccs1,.,23µM*,4%,?
O=C(N/N=C/c1ccc(-c2cccc(C(F)(F)F)c2)o1)c1ccccc1O,-3%,10µM*,4%,8.2µM*
O=C(CC(O)c1ccccc1)Nc1ccccn1 (stereo unspecified),-20%,-9%,.,-9%
OCCCNc1c2ccccc2nc2ccccc12,.,12µM*,.,9.2µM*
Cc1ccc2ccccc2c1C(O)c1ncc(-c2ccccc2Cl)[nH]1 (stereo unspecified),-9%,26µM*,.,?
Clc1ccccc1-c1cc(NCc2cccnc2)ncn1,.,0%,-11%[56.1 µM],-20%
CCS(=O)(=O)N1CCC(C(=O)Oc2ccc(Cl)cc2)CC1,0%,-21%,.,-11%
COc1ccc(C(CC(=O)Nc2cc([N+](=O)[O-])ccc2OC)c2ccccc2)cc1 (stereo unspecified),-2%,16µM*,2%,?
COC(=O)[C@H](Cc1ccccc1)NC(=O)N1CCCCCC1,0%,-10%,.,11%
O=S(=O)(c1ccccc1)c1nnn2c1nc(NCc1cccs1)c1sccc12,-18%,-30%,3%,-18%
C/C=C/OC(=O)NC(c1ccccc1)[C@@]1(C(=O)OCC)CCCC1=O (stereo partly specified),.,.,3%[21 µM],.
O=C(CN1Cc2ccccc2OC(c2ccccc2)C1)NCc1cccnc1 (stereo unspecified),.,-1%[9.04 µM],.,?
CN(C(=O)c1cc2c(=O)oc3ccccc3c2s1)c1ccc(F)cc1,0%,-3%,6%,-19%
